This passage reports activation (GFP accumulation) results from PubChem BioAssay AID526 (National Center for Advancing Translational Sciences (NCATS), 2006).

Screen size: about 67,000 compounds; fewer than 10 were called active. A selection follows. Values without a mark were called inactive. Calls follow the shape of the dose curve; as a rule, active = well fitted activation curve with a large enough effect (not every such curve was filed as active); inconclusive = small, poorly fitted or top-dose-only effect, or another doubt; inactive = no such curve, though single readings can be large or run the other way.

The nature of the assay: Ubiquitin-GFP Assay. To be noted: Ubiquitin-GFP reporter cells, proteasome inhibition, GFP fluorescence, untreated = 0%, 10 µM MG-132 = 100%; series mostly up to 45.9 µM. The source says: NIH Chemical Genomics Center [NCGC]
NIH Molecular Libraries Screening Centers Network [MLSCN]
The ubiquitin-proteasome pathway is present within all eukaryotic cells and plays roles in normal cellular functions and disease-related dysfunction. Proteins are tagged with a poly-ubiquitin chain that targets them for the proteasome, a multimeric protease, that degrades the protein into peptides and free ubiquitin. The proteasome has a key role in regulating cell cycle and growth and is known to control the levels of cyclins and CDK inhibitors as well as tumor suppressor proteins. Additionally, the activation of NF- B is controlled by ubiquitin-labeling and degradation of the inhibitory protein I B . […] With this in mind, proteasome inhibitors such as MG-132 and PS-341 have been used to inhibit tumor cell growth.
A cellular assay for ubiquitin-proteasome function was used to find chemical probes of this pathway. The assay used an ubiquitin-GFP construct expressed in U2OS cells (BioImage). Under basal conditions little GFP can be detected as it is degraded by the proteasome. However, treatment of the cells with a proteasome inhibitor such as MG-132 results in a rise in GFP levels that can be detected in as little as four hours. We used the Acumen-Explorer laser plate cytometer having a 488 nm laser as an excitation light source to detect the GFP. Compounds were screened in 1536-well plates using qHTS with a concentration-titration series range that varied from 46 uM to 2.9 nM.
NCGC Assay Protocol Summary:
Cells (U20S ps 2042) expressing ubiquitin (G76V-GFP) were maintained in DMEM with Glutamax-1 and high glucose, 10% FBS, 1% (v/v) penicillin-streptomycin, 0.5 mg/mL Geneticin (G418). The cells were seeded in 1536-well plates using a solenoid-based dispenser at 700 cells/5ul in DMEM medium with Glutamax-1 and high glucose containing 0.5% FBS, w/o phenol red, 25 mM HEPES. The plates were incubated at 37 °C/5% CO2 overnight. Then 23 nl of MG-132 in DMSO was added to the control wells at a final concentration of 10 uM. Next, 23 nL of library compounds in DMSO were added to the sample wells. The plates were incubated for 4 hrs at 37 °C/5% CO2. Following this incubation the plates were read on the Acumen using a cell object definition of 15 to 100 um in width and depth and a window of Total Intensity of between 77,200 and 2,720,000 FLU to enumerate GFP-expressing cells.
The %Activity was determined from the basal and MG-132 treated control wells. %Activity was determined by normalizing to the difference in signal between basal cells (0% Activity) and cells incubated with 10 uM of the proteasome inhibitor MG-132 (100% Activity). Concentration-response curves were fitted to the signals arising from the GFP fluorescence.
Assay Protocol Summary Table
Sequence Parameter Value Description
2. Time O/N 37C incubation
4. Compound 23 nL Libraries (46 uM to 2.9 nM)
5. Time 4 hr 37C incubation
6. Detector Acumen Total Intensity, GFP fluorescence (488 ex/515 em)
Keywords: NIH Roadmap, MLSCN, MLI, MLSMR, BioImage, proteasome, ubiquitin-GFP, qHTS, NCGC
For the compound `CN(C)CCSS(=O)(=O)O`, the activation (GFP accumulation) was 9.1% [at 9.17 µM].

As to `CCCn1c(C)nc2c(NCCCCN(CC)CC)nc(C)nc21`, the activation (GFP accumulation) entry was “inactive”.

With `CCOC(=O)N1CCN(C(=O)Cc2ccc(-n3c(=S)[nH]c4ccccc4c3=O)cc2)CC1`, the activation (GFP accumulation) result was “inactive”.

On to `CCN(CC)CCCCn1c(-c2ccccc2)nc2c(N3CCOCC3)nc(C)nc21`, for which the activation (GFP accumulation) entry was “inactive”.

Take `CCN(Cc1ccncc1)C(=O)c1cccc(S(=O)(=O)N2CCOCC2)c1`: the activation (GFP accumulation) result is “inactive”.

On to `CN(C)CC/C=C1\c2ccccc2CSc2ccccc21`, for which the activation (GFP accumulation) entry was “inactive”.

In the case of `CC[C@@H]1Cc2cc(O)ccc2C2=C1c1ccc(O)cc1C[C@H]2CC`, the activation (GFP accumulation) result is “inactive”.

On to `COc1ccc(C(=O)n2nc(-c3ccc(C)cc3)nc2N)cc1OC`, for which the activation (GFP accumulation) result is “inactive”.

As for `O=C(C1CCC1)N1CCc2cc(S(=O)(=O)NCc3cccnc3)ccc21`, the activation (GFP accumulation) result was “inactive”.

Consider `CC(C)CNC(=O)c1cc(-c2ccc(Br)cc2)on1`, for which the activation (GFP accumulation) result was “inactive”.

With `CCn1c(CNC(=O)c2ccc(OC)c(OC)c2)nnc1SCC(=O)Nc1ccccc1`, the activation (GFP accumulation) result was “inactive”.

As for `COCCNC(=O)c1snc2ccc(Cl)cc12`, the activation (GFP accumulation) entry is “inactive”.

Regarding `O=C(c1cc(C(F)(F)F)cc(C(F)(F)F)c1)N1CCC[C@@]2(CCN(c3ccccn3)C2)C1`, the activation (GFP accumulation) result was “inactive”.

With `COc1ccc(CCNC(=O)CSc2nc(C)nc3c2oc2ccccc23)cc1OC`, the activation (GFP accumulation) result is “inactive”.

Consider `Cc1nnc(SCC(=O)NCc2ccccc2)s1`, for which the activation (GFP accumulation) entry was “inactive”.

Consider `COc1ccc2nccc(C(=O)O)c2c1`, for which the activation (GFP accumulation) result was “inactive”.

For the compound `COC(=O)c1cc(NC(=O)CN2CCC(C(N)=O)(N3CCCCC3)CC2)cc(C(=O)OC)c1`, the activation (GFP accumulation) entry is “inactive”.

Take `COc1ccc(N(Cc2cc3cc(OC)ccc3[nH]c2=O)S(C)(=O)=O)cc1`: the activation (GFP accumulation) entry was “inactive”.

In the case of `O=C(CN1CCOCC1)N1CCCc2c1c(=O)oc1ccc(OCc3ccccc3)cc21`, the activation (GFP accumulation) result was “inactive”.

`O=C(O)/C(=C/c1c(C(=O)O)[nH]c2cc(Cl)cc(Cl)c12)c1ccccc1`: the activation (GFP accumulation) result is “inactive”.

Consider `CCCn1c(-c2ccc(F)cc2)nc2c(NC3CCN(Cc4ccccc4)C3)nc(C)nc21` (configuration not stated), for which the activation (GFP accumulation) entry is “inactive”.

Take `COc1ccc(N(CC(=O)NC(C)(C)C)C(=O)c2ccco2)cc1`: the activation (GFP accumulation) entry is “inactive”.

As for `CCOC(=O)c1cnc2sccn2c1=O`, the activation (GFP accumulation) entry was “inactive”.

In the case of `COC(=O)Cn1c(=NC(=O)CSCC(=O)Nc2cc(C)on2)sc2ccccc21`, the activation (GFP accumulation) result is “inactive”.

Turning to `Cc1ccc(C)c2[nH]c(=O)c(CCNC(=O)CC(C)C)cc12`, the activation (GFP accumulation) entry was “inactive”.

As to `COc1cccc(Cn2c(=O)c(C)nc3cnc(Oc4ccccc4)nc32)c1`, the activation (GFP accumulation) entry is “inactive”.

With `O=c1c(-c2ccc(F)cc2)nc2cnc(N3CCNCC3)nc2n1Cc1cccs1`, the activation (GFP accumulation) entry is “inactive”.

On to `Cc1ccc(SCc2cc(=O)[nH]c(N3CCCCC3)n2)cc1`, for which the activation (GFP accumulation) result was “inactive”.

Turning to `CC(=O)Oc1ccc(C(=O)Nc2nccs2)cc1`, the activation (GFP accumulation) result was “inactive”.

Consider `CCn1c(=O)cc(SCC(=O)NCc2ccc3c(c2)OCO3)c2ccccc21`, for which the activation (GFP accumulation) result is “inactive”.

Take `Oc1cc2c(cc1O)CN(C(=S)NCCc1ccc(Cl)cc1)CCC2`: the activation (GFP accumulation) result is “inactive”.

As to `Cc1ccc(-c2c3c(=O)n(C)c(=O)n(C)c3cn2-c2ccccc2O)cc1`, the activation (GFP accumulation) entry was “inactive”.

In the case of `CCCCn1nnnc1NCc1cc(OC)c(OC)c(OC)c1`, the activation (GFP accumulation) entry was “inactive”.

On to `CC(N)=NCc1cccc(CN)c1`, for which the activation (GFP accumulation) entry was “inactive”.

With `CN1C(=O)C[C@H](c2ccccc2)C1=O`, the activation (GFP accumulation) entry is “inactive”.

Regarding `Nc1nc2c(ncn2[C@H]2CC[C@@H](CO)O2)c(=O)n1C(=O)c1ccccc1`, the activation (GFP accumulation) is -2.15% [at 9.17 µM].

With `Cc1ccc(-n2ncc3c2ncn2nc(-c4ccco4)nc32)c(C)c1`, the activation (GFP accumulation) entry is “inactive”.

For the compound `CCCCC(=O)Nc1cc(C)c2c(=O)oc3ccccc3c2n1`, the activation (GFP accumulation) entry was “inactive”.

Turning to `Cc1ccc(NC(=O)NCC(c2cccnc2)N2CCOCC2)cc1` (configuration not stated), the activation (GFP accumulation) entry is “inactive”.

In the case of `COc1cc(C2C(C#N)=C(C)NC3=C2C(=O)CC(C)(C)C3)ccc1O` (configuration not stated), the activation (GFP accumulation) entry was “inactive”.

As to `COc1ccc(N2C(=O)c3cccc4cccc(c34)C2=O)nn1`, the activation (GFP accumulation) result was “inactive”.

Consider `O=C(Nc1nsc(-c2ccccc2)n1)c1ccncc1`, for which the activation (GFP accumulation) entry was “inactive”.

Consider `C[N+](C)(C)CCCCCNCC12CC3CC(CC(C3)C1)C2`, for which the activation (GFP accumulation) entry was “inactive”.

With `CN(C)c1ccnc2sc3c(=O)n(Cc4ccccc4)cnc3c12`, the activation (GFP accumulation) entry was “inactive”.

On to `O=C(O)CN(Cc1ccco1)S(=O)(=O)c1ccccc1`, for which the activation (GFP accumulation) entry is “inactive”.

In the case of `CCOCCCNS(=O)(=O)Cc1ccccc1`, the activation (GFP accumulation) result is “inactive”.

Consider `O=C(O)[C@H](CCc1ccccn1)c1ccccc1`, for which the activation (GFP accumulation) was -6.91% [at 9.17 µM].
